“And” between values parts separate entries of the source, which are not always exact repeats. Equal entries are not always repeated. More than one record can exist for a structure, and the calls need not agree. The source made the active and inactive calls.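 Rule for the calls, unless noted: active = thallium flux through the channel raised or lowered by more than 3 SD from vehicle-only wells, actives on both sides; inactive = the rest.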
Tests used:
[1] = polyglutamine-triggered caspase-3 activation inhibitors, cell-based (AID 1583); conditions: polyglutamine-induced caspase-3 activation, cell assay; stronger effect = higher value;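 tested at 10 µM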
[2] = suppressors of polyQ aggregation in yeast, 75Q-TubU reporter (AID 1593); conditions: Yeast 75Q polyglutamine aggregation reporter
[3] = inhibitors of mitochondrial cytochrome c release, biochemical, purified mitochondria (AID 1603); conditions: stronger effect = lower value;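 note: mouse liver mitochondria challenged with calcium chloride; signal normalized to the plate average as 100%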
[4] = inhibitors of polyQ protein aggregation (AID 1604); conditions: polyglutamine-induced protein aggregation inhibition assay; stronger effect = higher value; tested at 2.5 µM
[5] = enhancers of glutamate uptake in motor neurons, MN-1 cell line (AID 1612); conditions: MN-1 motor neuron cells, stronger effect = higher value;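 note: tested at 1 µM final; 0% = mean of DMSO vehicle wells on each plate; positive means more glutamate uptake than control and negative means less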
[6] = Cy5 fluorescence interference with SSB-bound oligo, artefact control for HCV NS3 helicase inhibitor project, biochemical, NIH Clinical Collection, E. coli SSB (AID 743268; call rule not given here)
[7] = system: Hepatitis C virus NS3 helicase; assay: HCV NS3 helicase inhibitors, primary screen, biochemical, fluorescence polarization, NIH Clinical Collection (AID 743270; call rule not given here); conditions: NS3 helicase binding to Cy5-dT15 DNA, stronger effect = higher value, concentration not given here
[8] = target: Single-stranded DNA-binding protein (Escherichia coli (strain K12)) (UniProt P0AGE0); assay: E. coli SSB displacement from DNA, counter-screen for HCV NS3 helicase inhibitor project, biochemical, fluorescence polarization, NIH Clinical Collection (AID 743271; in the data active = inhibition above about 28%); conditions: stronger effect = higher value, concentration not given here
[9] = fluorescence interference in NS3h assay format, artefact control for HCV NS3 helicase inhibitor project, biochemical, NIH Clinical Collection (AID 743272; call rule not given here;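 note: HCV NS3 helicase with a Cy5 labelled single stranded DNA probe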); conditions: fluorescence interference counterscreen, stronger effect = lower value
F380Y/beta4 = assay: modulators of BK channel variants, profiling panel, selectivity assay, cell-based, U2OS BacMam, thallium flux, beta subunits (AID 1259406); conditions: at 30 µM;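 note: initial slope of Thallos dye fluorescence rise after thallium is added; log ratio against the mean of 0.3% DMSO vehicle wells on the same plate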
[10] = target: Calcium-activated potassium channel subunit alpha-1 (Homo sapiens) + Leucine-rich repeat-containing protein 26 (Homo sapiens) (UniProt Q12791+Q2I0M4); assay: as above; conditions: F380Y/Slo1WT/gamma1, at 30 µM
Calcium-activated potassium channel subunit alpha-1 (Homo sapiens) + Leucine-rich repeat-containing protein 26 (Homo sapiens), sequence (Q2I0M4 whole entry, looked up, one chain of several): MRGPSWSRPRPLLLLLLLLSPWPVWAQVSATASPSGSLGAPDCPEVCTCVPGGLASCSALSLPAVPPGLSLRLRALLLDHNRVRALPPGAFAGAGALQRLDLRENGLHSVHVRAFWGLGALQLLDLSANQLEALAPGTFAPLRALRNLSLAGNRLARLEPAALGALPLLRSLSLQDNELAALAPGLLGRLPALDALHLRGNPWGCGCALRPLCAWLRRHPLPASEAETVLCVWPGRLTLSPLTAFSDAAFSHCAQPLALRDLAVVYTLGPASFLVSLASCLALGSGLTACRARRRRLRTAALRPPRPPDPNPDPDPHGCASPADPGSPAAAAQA

R275C = assay: as above; conditions: at 30 µM
R275C/beta1 = assay: as above; conditions: at 30 µM
R275C/beta2Delta = assay: as above; conditions: at 30 µM
R275C/beta4 = assay: as above; conditions: at 30 µM
R275C/Slo1WT/beta2 = assay: as above; conditions: at 30 µM
[11] = viability rescue of complex I mutant cybrids, primary screen, cell-based, galactose medium, ATP luminescence (AID 1645843;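 active = z-score of at least 1.8 in each of two replicates, scored against plate mean and spread of sample wells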;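 note: positive z means more ATP and so rescue of galactose-driven cybrid death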); conditions: complex I mutant cybrid cells, 72 h, stronger effect = higher value
[12] = LFS_MB_P medulloblastoma growth inhibition, cell-based, chromothripsis tumors, cisplatin or BGB combos (AID 1671449; in the data active = inhibition above about 80%;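 note: cells exposed for 96 hours; 0% = vehicle DMSO and 100% = killing by high DMSO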); conditions: LFS_MB_P medulloblastoma cells
[13] = HDN33 neuroblastoma growth inhibition, cell-based, chromothripsis tumors, cisplatin or BGB combos (AID 1671450; in the data active = inhibition above about 80%;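 note: cells exposed to compound for four days; 0% = vehicle DMSO and 100% = cell killing by high DMSO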); conditions: HDN33 neuroblastoma cells, stronger effect = higher value
[14] = HTB85 osteosarcoma cell growth inhibition, synergistic combos for chromothripsis tumors, BGB or cisplatin IC20 combos (AID 1671453; in the data active = inhibition above about 80%;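 note: cells exposed for 96 hours before readout; 0% = vehicle DMSO and 100% = high DMSO killing control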); conditions: HTB85 osteosarcoma cells, drug combinations, stronger effect = higher value

Clc1cccc(Cl)c1NC1=NCCN1
inhibition [1]: 5.5%
score [2]: 1.4
cytochrome c release ratio [3]: 1.31
inhibition of aggregation [4]: 86.9%
glutamate uptake change [5]: 13.8%
fluorescence ratio [6]: 1.05 (inactive)
inhibition [7]: -2.77% (inactive)
inhibition [8]: -2.41% (inactive)
fluorescence ratio [9]: 1.02 (inactive)
log fold change Tl+ flux (F380Y/beta4): -0.00138 (inactive)
log fold change Tl+ flux [10]: 0.0127 (inactive)
log fold change Tl+ flux (R275C): -0.0635 (inactive)
log fold change Tl+ flux (R275C/beta1): 0.000941 (inactive)
log fold change Tl+ flux (R275C/beta2Delta): -0.00732 (inactive)
log fold change Tl+ flux (R275C/beta4): 0.0373 (inactive)
log fold change Tl+ flux (R275C/Slo1WT/beta2): 0.0101 (inactive)

CCN(CC)CCCC(C)Nc1c2ccc(Cl)cc2nc2ccc(OC)cc12 (stereo not given)
inhibition [1]: -263%
score [2]: 0.79
cytochrome c release ratio [3]: 1.44
inhibition of aggregation [4]: 77.3%
glutamate uptake change [5]: 2.03%
z-score [11]: -1.35 (inactive) and -2.13 (inactive)
inhibition ([12]; at 0.5 µM, stronger effect = higher value): -9.53% (inactive)
inhibition ([12]; measured here: combination with BGB IC20, at 0.005 µM): 13.9%
inhibition ([12]; measured here: combination with BGB IC40, at 0.005 µM): 18.9%
inhibition ([12]; measured here: combination with BGB IC40, at 0.05 µM): 6.94%
inhibition ([12]; measured here: combination with cisplatin, at 0.5 µM, stronger effect = higher value): -29.9%
inhibition ([12]; measured here: combination with cisplatin, at 5 µM, stronger effect = higher value): 113%
inhibition ([13]; BGB combo, at 5 µM): 99.8%
inhibition ([13]; at 0.5 µM): -12.9% (inactive)
inhibition ([13]; cisplatin combo, at 5 µM): 99.8%
inhibition ([13]; measured here: with BGB IC20 combination, at 0.5 µM): -9.01%
inhibition ([13]; measured here: with cisplatin IC20 combination, at 0.5 µM): -29.7%
inhibition ([13]; single agent, at 5 µM): 99.8%
inhibition ([14]; at 0.5 µM): -23.3% (inactive)
inhibition ([14]; measured here: with BGB IC20, at 0.5 µM): -27.3%
inhibition ([14]; measured here: with BGB IC20, at 5 µM): 99.8%
inhibition ([14]; measured here: with cisplatin IC20, at 0.5 µM): -38%
inhibition ([14]; measured here: with cisplatin IC20, at 5 µM): 99.9%
inhibition ([14]; single agent, at 5 µM): 99.9%

CCN(CC)CCCC(C)Nc1ccnc2cc(Cl)ccc12 (stereo not given)
inhibition [1]: 9.86%
score [2]: 1.1
cytochrome c release ratio [3]: 1.15
inhibition of aggregation [4]: 68.5%
glutamate uptake change [5]: -7.63%
z-score [11]: -1.02 (inactive) and -1.18 (inactive)

CC1=C(CC(=O)O)c2cc(F)ccc2/C1=C\c1ccc(S(C)=O)cc1 (stereo not given)
inhibition [1]: 12.6%
score [2]: 0.78
cytochrome c release ratio [3]: 0.97
inhibition of aggregation [4]: 78.9%
glutamate uptake change [5]: 3.54%
fluorescence ratio [6]: 1.04 (inactive)
inhibition [7]: -7.73% (inactive)
inhibition [8]: -3.53% (inactive)
fluorescence ratio [9]: 1.01 (inactive)
z-score [11]: -0.94 (inactive) and -0.735 (inactive) and -0.12 (inactive)
log fold change Tl+ flux (F380Y/beta4): 0.0346 (inactive)
log fold change Tl+ flux [10]: 0.0386 (inactive)
log fold change Tl+ flux (R275C): -0.0121 (inactive)
log fold change Tl+ flux (R275C/beta1): -0.0305 (inactive)
log fold change Tl+ flux (R275C/beta2Delta): -0.0296 (inactive)
log fold change Tl+ flux (R275C/beta4): 0.044 (inactive)
log fold change Tl+ flux (R275C/Slo1WT/beta2): 0.0257 (inactive)

Cc1noc(NS(=O)(=O)c2ccc(N)cc2)c1C
inhibition [1]: 16.5%
score [2]: 1.57
cytochrome c release ratio [3]: 0.89
inhibition of aggregation [4]: 1.83%
glutamate uptake change [5]: -4.32%
z-score [11]: -0.585 (inactive) and 0.925 (inactive)
log fold change Tl+ flux (F380Y/beta4): -0.0245 (inactive)
log fold change Tl+ flux [10]: 0.0135 (inactive)
log fold change Tl+ flux (R275C): -0.023 (inactive)
log fold change Tl+ flux (R275C/beta1): -0.0138 (inactive)
log fold change Tl+ flux (R275C/beta2Delta): 0.00261 (inactive)
log fold change Tl+ flux (R275C/beta4): -0.0229 (inactive)
log fold change Tl+ flux (R275C/Slo1WT/beta2): -0.0743 (inactive)

CC[C@H](C)C(=O)O[C@H]1C[C@@H](C)C=C2C=C[C@H](C)[C@H](CC[C@@H]3C[C@@H](O)CC(=O)O3)[C@H]21
inhibition [1]: -14.6%
score [2]: -1.08
cytochrome c release ratio [3]: 0.75
inhibition of aggregation [4]: 26.5%
glutamate uptake change [5]: -19%
fluorescence ratio [6]: 1.1 (inactive)
inhibition [7]: 3.18% (inactive)
inhibition [8]: 3.34% (inactive)
fluorescence ratio [9]: 0.96 (inactive)
z-score [11]: -0.3 (inactive) and -0.62 (inactive) and -0.095 (inactive)
log fold change Tl+ flux (F380Y/beta4): -0.0805 (inactive)
log fold change Tl+ flux [10]: 0.025 (inactive)
log fold change Tl+ flux (R275C): -0.0727 (inactive)
log fold change Tl+ flux (R275C/beta1): 0.0657 (inactive)
log fold change Tl+ flux (R275C/beta2Delta): 0.0172 (inactive)
log fold change Tl+ flux (R275C/beta4): 0.0477 (inactive)
log fold change Tl+ flux (R275C/Slo1WT/beta2): -0.0508 (inactive)

Oc1ccc(/C=C/c2cc(O)cc(O)c2)cc1
fluorescence ratio [6]: 0.95 (inactive)
inhibition [7]: -2.84% (inactive)
inhibition [8]: -2.76% (inactive)
fluorescence ratio [9]: 0.93 (inactive)
z-score [11]: 2.52 (active) and 1.26 (inactive)
log fold change Tl+ flux (F380Y/beta4): 0.154 (active)
log fold change Tl+ flux [10]: 0.0893 (inactive)
log fold change Tl+ flux (R275C): 0.00518 (inactive)
log fold change Tl+ flux (R275C/beta1): 0.139 (active)
log fold change Tl+ flux (R275C/beta2Delta): 0.139 (active)
log fold change Tl+ flux (R275C/beta4): 0.092 (active)
log fold change Tl+ flux (R275C/Slo1WT/beta2): 0.0308 (inactive)

CC(C)NCC(O)c1ccc(O)c(O)c1 (stereo not given)
inhibition [1]: 19.5%
score [2]: 1.1
cytochrome c release ratio [3]: 0.68
inhibition of aggregation [4]: 84.7%
glutamate uptake change [5]: -0.29%
fluorescence ratio [6]: 1.01 (inactive)
inhibition [7]: -5% (inactive)
inhibition [8]: -0.48% (inactive)
fluorescence ratio [9]: 0.95 (inactive)
log fold change Tl+ flux (F380Y/beta4): 0.0647 (inactive)
log fold change Tl+ flux [10]: -0.00786 (inactive)
log fold change Tl+ flux (R275C): 0.0272 (inactive)
log fold change Tl+ flux (R275C/beta1): -0.0419 (inactive)
log fold change Tl+ flux (R275C/beta2Delta): 0.00121 (inactive)
log fold change Tl+ flux (R275C/beta4): 0.0195 (inactive)
log fold change Tl+ flux (R275C/Slo1WT/beta2): -0.00526 (inactive)

NC12CC3CC(CC(C3)C1)C2
inhibition [1]: -8.1%
score [2]: 1.77
cytochrome c release ratio [3]: 0.94
inhibition of aggregation [4]: 63.2%
glutamate uptake change [5]: -5.28%
fluorescence ratio [6]: 0.99 (inactive)
inhibition [7]: -0.45% (inactive)
inhibition [8]: -1.24% (inactive)
fluorescence ratio [9]: 0.97 (inactive)
z-score [11]: 0.28 (inactive) and 0.225 (inactive) and 0.335 (inactive)
log fold change Tl+ flux (F380Y/beta4): 0.0492 (inactive)
log fold change Tl+ flux [10]: 0.0152 (inactive)
log fold change Tl+ flux (R275C): -0.00425 (inactive)
log fold change Tl+ flux (R275C/beta1): 0.0102 (inactive)
log fold change Tl+ flux (R275C/beta2Delta): 0.045 (inactive)
log fold change Tl+ flux (R275C/beta4): -0.0136 (inactive)
log fold change Tl+ flux (R275C/Slo1WT/beta2): 0.0148 (inactive)

CCC1(c2ccccc2)C(=O)NCNC1=O
inhibition [1]: 9.61%
score [2]: 1.24
cytochrome c release ratio [3]: 1.19
inhibition of aggregation [4]: 63%
glutamate uptake change [5]: -24.4%
fluorescence ratio [6]: 1.04 (inactive)
inhibition [7]: -2.27% (inactive)
inhibition [8]: -0.48% (inactive)
fluorescence ratio [9]: 0.97 (inactive)
z-score [11]: 1.15 (inactive) and 0.365 (inactive) and 1.9 (inactive)
log fold change Tl+ flux (F380Y/beta4): 0.00245 (inactive)
log fold change Tl+ flux [10]: 0.023 (inactive)
log fold change Tl+ flux (R275C): -0.0184 (inactive)
log fold change Tl+ flux (R275C/beta1): -0.0109 (inactive)
log fold change Tl+ flux (R275C/beta2Delta): -0.0215 (inactive)
log fold change Tl+ flux (R275C/beta4): 0.0127 (inactive)
log fold change Tl+ flux (R275C/Slo1WT/beta2): -0.0237 (inactive)

From PubChem BioAssay
